FMDV inh: antivirals against foot and mouth disease virus. 410,000 compounds, 1.2% hits. FMDV antiviral cell-based qHTS. Potency, µM (titrated, usually from 57.9 µM), actives largely listed as inhibitors; calls by dose curve; tested in HEK293T cells; also: read-out not given here; nearly all actives have a fitted effect of over 45% in size
LASV entry inh: Lassa virus entry inhibition; Lassa virus pseudotype entry inhibition, cell reporter; Potency, µM (titrated, usually from 37.9 µM), usual class: inhibitors; 300,000 compounds, 1.2% hits; calls by dose curve; tested in HEK293 cells; also: nearly all actives have a fitted effect of over 50% in size
VACV Venus inh: inhibitors of vaccinia virus (Venus reporter). Potency, µM (top dose mostly 36.5 µM), hits mostly inhibitors. 330,000 compounds, 0.46% hits. Vaccinia virus Venus reporter expression, fluorescence; calls by dose curve; tested in A549 cells; also: nearly all actives have a fitted effect of over 30% in size
Sm TGR block: blocks Schistosoma mansoni thioredoxin glutathione reductase. Q962Y6. purified TGR, DTNB reduction, TNB absorbance 405 nm. Potency, µM (top dose mostly 114 µM), usual class: inhibitors. 360,000 compounds, 3% hits. AID 485364; active = well fitted inhibition curve with a large enough effect; inconclusive = small, poorly fitted or top-dose-only effect; inactive = no such curve, though single readings can be large or run the other way; also: nearly all actives have a fitted effect of over 60% in size
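Kinetic colorimetric format: TGR-catalysed, NADPH-driven DTNB reduction monitored via TNB absorbance. Enzyme dispensed at 20 nM; compound exposure 15 min at room temperature before reaction start.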
VACV mCherry inh: vaccinia inhibition (mCherry reporter). 310,000 compounds, 0.63% hits. Vaccinia virus mCherry reporter infection, fluorescence. Potency, µM (titrated, usually from 36.5 µM), actives largely listed as inhibitors; calls by dose curve; tested in A549 cells; also: nearly all actives have a fitted effect of over 35% in size
Marburg entry inh: inhibitors of Marburg virus binding or cell entry; Marburg virus pseudotyped entry inhibition, cell reporter; Potency, µM (doses to about 37.8 µM), actives largely listed as inhibitors; 300,000 compounds, 1.8% hits; AID 540276; calls by dose curve; tested in HEK293 cells
A number is an active result; – = inactive; ? = inconclusive; · = not tested or not shown; ! = not active in a repeat; [ ] = another dose, or the depositor's remark. Only some compounds are listed: those with a hit (about 5.4% of all), similar ones and a draw of the others.

SMILES	FMDV inh	LASV entry inh	VACV Venus inh	Sm TGR block	VACV mCherry inh	Marburg entry inh
O=C(Cn1c(=O)n(Cc2ccco2)c(=O)c2c3c(sc21)CCCC3)Nc1ccccc1	–	–	–	50µM	–	?
C=C1[C@@H](O)[C@H](CC(C)C)N(Cc2ccccc2Br)S1(=O)=O	?	·	10µM	·	?	·
CC1(C)CC(NC(=S)Nc2ccc([N+](=O)[O-])cc2)CC(C)(C)N1	–	–	–	50.1µM	–	–
CN(C)C(CNc1nnnn1-c1ccccc1)c1ccco1 (configuration not stated)	–	–	·	45µM	·	?
Cc1cc2c(=O)c(C(=O)c3ccncc3)cn(CC(=O)Nc3cccc(C)c3C)c2cc1C	–	–	–[7.34 µM]	–	–[7.34 µM]	·
O=C(NC(=S)NCCC1=CCCCC1)c1ccco1	–	–	–	–	–	?
Cc1cc(NC(=O)c2cc([N+](=O)[O-])ccc2Cl)no1	?	–	–	–	–	?
O=[N+]([O-])c1ccc(Nc2ccccc2)c2nonc12	?	·	–	?	–	·
O=C(NCCN1CCOCC1)c1ccc(Cl)c(Cl)c1	–	–	–	–	–	–
Cc1cc(C)n(-c2ccc(C(=O)O)cc2)n1	–	–	–	–	–	–
COc1cc(CCC(=O)Nc2ccc(C)c(S(=O)(=O)N(C)C)c2)cc(OC)c1OC	28.2µM	?	–	–	–	?
COc1ccc(-c2csc(NC(=O)c3ccc(OCC(=O)N4CCOCC4)c(OC)c3)n2)cc1OC	14µM	?	?	–	?	11µM
CCN(CC)CCC(=O)N1C/C(=C/c2ccccc2)C(=O)/C(=C\c2ccccc2)C1	3.55µM	10µM	?	·	?	11.2µM
CC(=O)N1CCc2nc3sc(C(=O)Nc4ccc(Cl)cc4F)c(N)c3c(C(F)(F)F)c2C1	–	–	–	–	–	–
Cc1cccc(NC(=S)NNc2ncc(C(F)(F)F)cc2Cl)c1	?	18µM	?	–	–	?
COc1ccc(-n2c(Cc3cccn3C)nnc2SCC(=O)Nc2ccccc2)cc1	–	·	–	?	–	–
O=C(/C=C/c1ccccc1)/C=C/c1ccccc1	?	?	10µM	25.1µM	?	9.2µM
CC1=C(C(=O)NCCc2ccc(Cl)cc2)C2(CCCCC2)OC1=O	–	–	–	–	–	·
COC(=O)c1cccc(NC(=O)c2ccc3c(c2)C(=O)N(C(C)(C)C)C3=O)c1	–	–	–	–	–	–
Cc1ccc(C(=O)/C=C\C(=O)c2ccc(C)cc2)cc1	–	–	–	1.8µM	–	–
Cc1ccc(Sc2c(C)nn(C(C)(C)C)c2OC(=O)C(C)(C)C)cc1	–	–	–	–	–	–
O=C(O)/C=C/c1cn(-c2ccccc2)nc1-c1cc2ccccc2oc1=O	–	·	·	–	·	·
CCOC(=O)[C@@]1([C@@H](NC(=O)OC)c2cccc(C)c2)CCCC1=O	·	·	·	·	·	–
CCCC1=[N+](CC(C)=O)CCn2c(C)ccc21	–	–	·	28µM	·	–
Cc1cccc(OCC(=O)N(Cc2cccc(Cl)c2)Cc2ccco2)c1C	–	–	–	–	–	?
SMILES	FMDV inh	LASV entry inh	VACV Venus inh	Sm TGR block	VACV mCherry inh	Marburg entry inh
CCC1Oc2ccc(C)cc2N(CC(=O)N2CCN(c3ccccc3OC)CC2)C1=O (configuration not stated)	–	–	–	–	–	·
COc1ccc(N(C)S(=O)(=O)c2ccc(C)cc2)c([N+](=O)[O-])c1	–	13µM	–	–	–	–
c1ccc(COc2ccc(OCCCN3CCCC3)cc2)cc1	–	?	–	–	–	13µM
COCC(C)NC(=O)CCS(=O)(=O)c1nc(-c2ccc(OC)cc2)cc(C(F)(F)F)n1 (configuration not stated)	32µM	?	–	?	–	?
CC(=O)NC(=S)Nc1ccc(S(=O)(=O)N(C)Cc2ccccc2)cc1	22µM	–	–	–	–	–
C/C(=C\c1cc2ccccc2o1)C1Nc2cccc3cccc(c23)N1	?	·	·	13µM	·	·
O=C(C[C@H]1C[C@H](C(=O)N2CCCCC2)[C@@]2(CCc3ccccc3)c3[nH]c4ccc(Cl)cc4c3CCN2C1=O)NCCc1ccccn1	?	·	12.6µM	·	?	·
CCOC(=O)CNC(=O)CSc1nnc(-c2ccccc2)n1Cc1ccco1	–	–	–	20µM	·	–
CCC(Sc1nc2cc3c(cc2c(=O)n1CCCC(=O)NCc1ccc2c(c1)OCO2)OCO3)C(=O)NCCCOC (configuration not stated)	–	–	–	–	–	·
O=S(=O)(c1ccc(S(=O)(=O)N(Cc2ccc(F)cc2)C2CCCC2)cc1)N1CCCC1	–	–	–	–	·	10µM
CN(Cc1ccccc1)c1ccc(-c2nc(-c3ccco3)no2)cc1[N+](=O)[O-]	–	–	–	–	–	–
CCc1c(-c2ccccc2)nc2ccccc2c1C(=O)NCc1ccc(C)cc1	–	–	–	–	–	·
CCc1ccc(S(=O)(=O)/N=C2\C=C(Nc3cccc(C(=O)O)c3)C(=O)c3ccccc32)cc1	?	?	–	–	?	–
CCC1CCCCN1C(=O)Cn1c(=O)n(CCCCCC(=O)NCc2ccccc2Cl)c(=O)c2sccc21 (configuration not stated)	–	–	–	–	–	–
N#CC1=C2SCN(C3CCCCC3)CN2C(=O)CC1c1ccc(F)cc1 (configuration not stated)	–	–	–	3.5µM	–	–
Cc1cccc(CNC(=O)c2c3n(c(C)cc2=O)-c2ccccc2SC(c2ccsc2)C3)n1 (configuration not stated)	–	·	–	·	–	·
NC(=S)NC1CCS(=O)(=O)C1 (configuration not stated)	–	–	–	–	–	–
CCN(CC)c1ccc(NC2=C(Cl)C(=O)c3ccccc3C2=O)cc1	?	5.62µM	?	2.24µM	?	3.98µM
Cc1ccc(-n2c3nc(=O)[nH]c(=O)c-3cc3cc([N+](=O)[O-])ccc32)cc1	32µM	?	–	–	?	?
CC1=NN(c2nc(-c3ccc(C)cc3)cs2)C(=O)C1N=Nc1ccc2ccccc2c1 (configuration not stated)	–	–	–	–	·	–
NC(=O)Cn1c(=O)n(Cc2ccco2)c(=O)c2c3c(sc21)CCCCC3	–	–	·	7.1µM	·	–
COc1cc(OC)c(OC)cc1/C=C1/C(=O)NC(=O)N(Cc2ccccc2)C1=O	?	–	–	?	–	?
COc1ccc(CNC(=O)COC(=O)c2cc(-c3ccc(Cl)s3)nc3ccccc23)cc1	–	–	–	–	·	–
Cc1cc(-c2ccccc2)cc(-c2ccccc2)[n+]1CCc1ccccc1	20µM	·	?	–	?	·
Cc1[nH]c2ccccc2c1/C=N/Nc1ccc(F)cc1F	·	–	·	50µM	·	–
Cc1cccc(CS(=O)(=O)Cc2ccc(C(=O)O)o2)c1	–	–	–	25µM	·	–
CCOC(=O)c1cnc(Nc2nc3ccccc3o2)nc1CN1CCN(C)CC1	–	?	?	50.1µM	?	?

High-throughput results from PubChem BioAssay.
